In PubChem BioAssay (NCATS):
Results filed as inconclusive are left out. Calls of active or inactive are those of the source. Calls follow the shape of the full dose curve.

assay: Primary qHTS for inhibitors of SARS-S pseudo-typed particle cell entry (AID 1479145); conditions: SARS-S pseudotyped particle cell entry, luciferase reporter; series mostly up to 57.1 µM; activity change, negative = inhibition: at the top concentration; also: nearly all actives have a fitted effect of over 45% in size
% is scaled to controls: 0 for no effect and ±100 for the full control effect; potency is read from the fitted curve at half-maximal effect.

SMILES	activity change, negative = inhibition	outcome	Potency
C[C@@H](c1ncncc1F)C(O)(Cn1cncn1)c1ccc(F)cc1F (stereo partly drawn)	-21.2% (inactive)		
CC1=C(C(=O)O)N2C(=O)[C@@H](NC(=O)[C@H](N)c3ccccc3)[C@H]2SC1	-23.1% (inactive)		
Nc1nc2c(ncn2COCCO)c(=O)[nH]1		inactive	
CCc1c2c(nc3ccc(OC(=O)N4CCC(N5CCCCC5)CC4)cc13)-c1cc3c(c(=O)n1C2)COC(=O)[C@]3(O)CC	-3.29% (inactive)		
CC(C)c1nc(CN(C)C(=O)N[C@H](C(=O)N[C@@H](Cc2ccccc2)C[C@H](O)[C@H](Cc2ccccc2)NC(=O)OCc2cncs2)C(C)C)cs1	-12.9% (inactive)		
CC[N+](C)(C)c1cccc(O)c1	-3.02% (inactive)		
CC[C@@H]([C@H](C)O)n1ncn(-c2ccc(N3CCN(c4ccc(OC[C@@H]5CO[C@@](Cn6cncn6)(c6ccc(F)cc6F)C5)cc4)CC3)cc2)c1=O			14.1 µM (active)
O=C1c2cccc3c2[C@H](CCC3)CN1[C@@H]1CN2CCC1CC2	-23.3% (inactive)		
Cc1ccc(-c2cc(C(F)(F)F)nn2-c2ccc(S(N)(=O)=O)cc2)cc1	0.251% (inactive)		
CC[C@]1(O)C[C@@H]2CN(CCc3c([nH]c4ccccc34)[C@@](C(=O)OC)(c3cc4c(cc3OC)N(C)[C@H]3[C@@](O)(C(=O)OC)[C@H](OC(C)=O)[C@]5(CC)C=CCN6CC[C@]43[C@@H]65)C2)C1	-27.7% (inactive)		
OCCN1CCN(CCCN2c3ccccc3Sc3ccc(Cl)cc32)CC1			14.1 µM (active)
COc1ccccc1OCC(O)COC(N)=O (stereo not drawn)	3.07% (inactive)		
COc1cc2ncnc(Nc3ccc(F)c(Cl)c3)c2cc1OCCCN1CCOCC1			12.6 µM (active)
CCCc1nc2c(C)cc(-c3nc4ccccc4n3C)cc2n1Cc1ccc(-c2ccccc2C(=O)O)cc1		inactive	
O=C1c2c(O)ccc(O)c2C(=O)c2c(NCCNCCO)ccc(NCCNCCO)c21	-98.2% (inactive)		
CN(C)/N=N/c1nc[nH]c1C(N)=O	-9.31% (inactive)		
COc1cc2nc(N3CCN(C(=O)C4CCCO4)CC3)nc(N)c2cc1OC (stereo not drawn)	-0.713% (inactive)		
CNC1(C)C2CCC(C2)C1(C)C (stereo not drawn)		inactive	
COc1ccccc1Oc1c(NS(=O)(=O)c2ccc(C(C)(C)C)cc2)nc(-c2ncccn2)nc1OCCO	-34.8% (inactive)		

SMILES	activity change, negative = inhibition	outcome	Potency
CC1(C)NC(=O)N(c2ccc([N+](=O)[O-])c(C(F)(F)F)c2)C1=O			35.5 µM (active)
Oc1cn2c(n1)Nc1ccc(Cl)c(Cl)c1C2	-16.2% [at 26.4 µM] (inactive)		
C[C@@H](O)[C@H]1C(=O)N2C(C(=O)O)=C(S[C@@H]3CN[C@H](CNS(N)(=O)=O)C3)[C@H](C)[C@H]12	-22.1% (inactive)		
COc1cc2c(c(OC)c1OC)-c1ccc(OC)c(=O)cc1[C@@H](NC(C)=O)CC2	-3.78% (inactive)		
Nc1cc(-c2ccncc2)c[nH]c1=O		inactive	
O=C1C(=O)c2ccccc2C(O)=C1C1CCC(c2ccc(Cl)cc2)CC1 (stereo not drawn)			0.891 µM (active)
O=c1[nH]cnc2c1ncn2[C@H]1CC[C@@H](CO)O1		inactive	
CC(C)OC(=O)C(C)(C)Oc1ccc(C(=O)c2ccc(Cl)cc2)cc1	1.98% (inactive)		
CCn1cc(C(=O)O)c(=O)c2cc(F)c(N3CCNCC3)cc21		inactive	
CNS(=O)(=O)Cc1ccc2[nH]cc(CCN(C)C)c2c1	0.287% (inactive)		
O=C(O)c1ccc(-n2nc(-c3ccccc3O)nc2-c2ccccc2O)cc1		inactive	
O=C1Cc2cc(CCN3CCN(c4nsc5ccccc45)CC3)c(Cl)cc2N1	-12.9% (inactive)		
COC(=O)C(c1ccccc1Cl)N1CCc2sccc2C1 (stereo not drawn)		inactive	
CC(C)(O)c1ccccc1CC[C@@H](SCC1(CC(=O)O)CC1)c1cccc(/C=C/c2ccc3ccc(Cl)cc3n2)c1		inactive	
CC(COc1ccccc1)N(CCCl)Cc1ccccc1 (stereo not drawn)	-3.26% (inactive)		
Nc1nc(N)c2nc(-c3ccccc3)c(N)nc2n1	-8.42% (inactive)		
O[C@@H](c1cc(C(F)(F)F)nc2c(C(F)(F)F)cccc12)[C@H]1CCCCN1	-11.9% (inactive)		
N[C@@H]1CONC1=O	-15.3% (inactive)		
O=C(O)P(=O)(O)O		inactive	
